Compounds with a hit are over-represented: about 2.3% of the library has one in this group of screens.
Bcl-xL primary: inhibitors of human Bcl-xL, primary screen, biochemical, fluorescence polarization, HTS; Bcl-2-like protein 1 (Homo sapiens), Q07817; GST-Bcl-xL / FITC-Bim BH3 peptide fluorescence polarization; inhibition, % at 10.9 µM; hit rate 0.7% among 320,000; AID 2129, 2009;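 active means inhibition above the mean of all tested compounds plus 3 SD, cutoff set per campaign, cut at about 30% in these data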;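 further: inhibitors lower millipolarization by displacing the labeled peptide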
MCL1 BIM primary: inhibitors of MCL1 binding to BIM-BH3, primary screen, biochemical, fluorescence polarization. Induced myeloid leukemia cell differentiation protein Mcl-1 (Homo sapiens), Q07820. GST-MCL1 / FITC-Bim-BH3 fluorescence polarization. inhibition, % at 10.9 µM. hit rate 0.68% among 320,000. AID 2057, 2009;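 active means inhibition above the mean inhibition of all tested compounds plus 3 SD, set per campaign, cut at about 40% in these data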;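 further: higher means more loss of mP so more displacement of Bim peptide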
Target sequence (Q07820 whole entry, looked up): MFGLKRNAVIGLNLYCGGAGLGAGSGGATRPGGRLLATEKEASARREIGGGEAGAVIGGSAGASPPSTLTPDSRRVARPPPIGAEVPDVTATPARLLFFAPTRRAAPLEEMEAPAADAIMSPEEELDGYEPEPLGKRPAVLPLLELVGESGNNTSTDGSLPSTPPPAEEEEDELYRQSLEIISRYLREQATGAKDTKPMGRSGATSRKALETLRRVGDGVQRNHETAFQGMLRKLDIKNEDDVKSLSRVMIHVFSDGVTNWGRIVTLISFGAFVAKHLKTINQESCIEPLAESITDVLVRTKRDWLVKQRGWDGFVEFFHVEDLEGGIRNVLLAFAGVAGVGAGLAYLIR
Mcl1 Bid PPI: Mcl-1/Bid binding inhibitors, primary screen, biochemical, TR-FRET, 1536-well; Induced myeloid leukemia cell differentiation protein Mcl-1 (Homo sapiens), Q07820; TR-FRET Mcl-1/Bid-Dy647 peptide binding; inhibition, % at 21.7 µM; hit rate 0.97% among 220,000;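 active means compounds that cut the binding signal by more than half at the single screening dose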;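 further: His-tagged Mcl-1 with europium anti-His antibody binding Bid BH3 peptide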
GLD-1 RNA inh: GLD-1/TGE RNA complex disruptors, primary screen, biochemical, fluorescence polarization; Female germline-specific tumor suppressor gld-1 (Caenorhabditis elegans), Q17339; purified GLD-1 + fluorescein TGE RNA; inhibition, % at 5.96 µM; hit rate 0.44% among 320,000; AID 2280, 2010;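 active means percent inhibition above a per-plate cutoff, the plate mean of test compounds plus 3 SD, cut at about 30% in these data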
Mcl-1 Bim block: inhibitors of Bim peptide binding to Mcl-1, primary screen, biochemical, bead-based flow cytometry, multiplex. Induced myeloid leukemia cell differentiation protein Mcl-1 (Homo sapiens), Q07820. AID 1009, 2008. hit rate 0.1% among 190,000. Bim peptide-Mcl-1 binding. inhibition, % at 10 µM; in the data active means inhibition above about 40%
Mcl1 Noxa PPI: Mcl-1/Noxa binding inhibitors, primary screen, biochemical, TR-FRET, 1536-well; Induced myeloid leukemia cell differentiation protein Mcl-1 (Homo sapiens), Q07820; TR-FRET Mcl-1/Noxa peptide binding, 2 h; inhibition, % at 21.7 µM; hit rate 1.5% among 220,000;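 active means compounds that cut the protein-peptide binding signal by more than 50% relative to plate controls in a single-dose test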;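 further: His-tagged Mcl-1 with rhodamine Noxa BH3 peptide and terbium anti-His antibody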
Hits are given with their value; 0 = inactive; - = no result given; ! = a repeat was not active.

SMILES	Bcl-xL primary	MCL1 BIM primary	Mcl1 Bid PPI	GLD-1 RNA inh	Mcl-1 Bim block	Mcl1 Noxa PPI
CS(=O)(=O)N1CCC(C(=O)N2CCN(C(c3ccccc3)c3ccccc3)CC2)CC1	0	0	0	0	0	0
O=C(O)C(Oc1ccc2ccccc2c1)c1ccccc1 (stereo not drawn)	0	0	-	0	-	-
COCCN1C(=O)/C(=C/c2ccc(OCc3ccc(C(=O)O)cc3)c(OC)c2)SC1=Nc1ccccc1	0	0	0	0	0	64
COc1ccc(O)c(C(=O)c2cc(SCC(=O)O)c3nc4sc5c(c4c(=O)n3c2)CCCC5)c1	0	0	0	0	-	107.5
Cc1[nH]n(-c2ccc(Br)cc2)c(=O)c1C=Nc1ccc(S(=O)(=O)Nc2nccs2)cc1	0	0	0	0	0	78.7
O=C(O)c1ccc(-n2c(/C=C/c3ccccc3)nc3ccccc3c2=O)cc1	30.3	0	-	0	-	-
CCOC(=O)c1cc(C#N)c(SCC(N)=O)[nH]c1=O	38	0	0	0	-	0
COc1cccc(CN2CCCC(C(=O)N3CCCCC3)C2)c1 (stereo not drawn)	0	0	-	0	-	-
CC(=O)c1ccc(OCC(O)CN2CCN(Cc3ccc4c(c3)OCO4)CC2)cc1 (stereo not drawn)	0	0	52.1!	0	0	0
Nn1c(SCC(=O)NC(=O)NCc2ccco2)nnc1-c1ccc(OC(F)F)cc1	0	0	0	0	0	96
COc1cc(C(=O)OCC(=O)Nc2ccc(N3CCOCC3)cc2)ccc1OCC(C)C	0	0	-	0	-	-
Cc1cc(O)c(-c2cc(C(=O)Nc3sc4c(c3C(=O)NCc3ccco3)CCC4)[nH]n2)cc1C	0	0	0	0	-	71
Cc1cccc(N2CCN(C(=O)c3c(Cl)cnn3C)CC2)c1C	0	0	-	0	-	-
CC12CCC(=O)N1C(C(=O)Nc1nc(-c3cc(F)ccc3F)cs1)CS2 (stereo not drawn)	0	0	-	0	-	-
CCc1cc(C(c2ccc(F)cc2)N2CCOCC2)c(NC(=O)c2ccccc2)s1 (stereo not drawn)	0	0	67.5	0	0	0
O=C1CNC(=O)/C(=C\c2ccccc2)N1	0	0	-	0	-	-
Cc1cccn2c(=O)c(C=O)c(Cl)nc12	0	0	50.6	0	-	0
COc1ccc2sc(-c3ccc(SC)cc3)c(/C=C/c3ccc(OC)c(OC)c3)c2c1	-	-	-	0	-	-
Cc1cc(C2=NNC(=Nc3ccc(S(=O)(=O)N4CCOCC4)cc3)SC2)c(C)n1C	0	0	0	0	-	72
COc1cc(N2N=C(c3ccccc3)CC2c2ccccc2)c(C=O)cc1C=O (stereo not drawn)	0	0	-	0	-	-
O=C(/C=C/c1cccnc1)c1cccc(O)c1	0	0	-	0	-	-
Cc1ccc(C)n1-c1cc([N+](=O)[O-])ccc1-n1ccnc1	0	0	0	0	-	0
CCCCC(=O)Nc1ccc(C(=O)N2CCC(C(=O)OCC)CC2)cc1	0	0	0	0	64	0
COC(=O)c1ccc(NC(=O)c2ccccc2N(C)S(=O)(=O)c2ccccc2)cc1	0	0	98	0	0	0
Nn1c(SCC(=O)NCCN2C(=O)CSC2=O)nnc1-c1ccc(OC(F)F)cc1	0	0	-	0	-	-
Cc1cc(C)c(S(=O)(=O)NCc2cn3c(C)csc3n2)c(C)c1	0	0	0	0	0	0
O=C(CCN1CCCCC1c1cccnc1)NCc1ccccc1 (stereo not drawn)	0	0	0	0	0	0
COc1cc2c(cc1OC)C(Nn1cnnc1)=NC1(CCCC1)C2	0	0	91	0	-	0
